Test results taken from PubChem BioAssay (Tox21).
Where “and” joins values, the source holds several entries; their conditions need not be identical. Equal entries are not always repeated. Results filed as inconclusive are left out. Some compounds were tested as several samples or in several runs, with calls that do not always agree. Calls of active or inactive are those of the source. Unless noted, the call rests on the fitted dose curve; in most records, active means well fitted curve in the direction sought with a large enough effect in the repeat runs; inconclusive means weak or mixed curves; inactive means no such curve, though single readings can be large; an effect the other way counts as inactive or inconclusive.

Assays:
[1] = qHTS assay to identify small molecule agonists of the progesterone receptor (PR) signaling pathway - cell viability counter screen (AID 1346799; calls by dose curve; further: nearly all actives have a fitted effect of over 45% in size; further: potency means the concentration at half of the fitted maximal effect)
Summary of the method: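 Viability was scored by ATP luminescence (CellTiter-Glo, 30 min, room temperature) in the same wells used for the reporter readout, after 16 hr compound exposure of PR-UAS-bla HEK293T cells.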

[2] = qHTS assay to identify small molecule antagonists of the TGF-beta/Smad signaling pathway - cell viability counter screen (AID 1346824); further: nearly all actives have a fitted effect of over 50% in size
Summary of the method: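 SBE-bla HEK 293T cells were plated overnight at 37 C, then given compounds in DMSO plus TGF-beta1 (added as 0.25 ng/mL solution) for 5 hr. After the bla read, CellTiter-Glo was added to the same wells and luminescence read after 30 min at room temperature.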

[3] = qHTS assay to identify small molecule agonists of the TGF-beta/Smad signaling pathway (AID 1346859; active means well fitted activation curve with a large enough effect in the signal ratio in the repeat runs, not every such curve was filed as active; the % refers to the signal ratio; further: potency means the concentration at half of the fitted maximal effect; on activation: series mostly up to about 77 µM)
Summary of the method: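 Dual-wavelength fluorescence (460/530 nm emission) quantified beta-lactamase expression under the Smad binding element in HEK 293T cells following 5 hr compound treatment at 37 C.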

[4] = biological target: Thyrotropin-releasing hormone receptor (Homo sapiens) (UniProt P34981); experiment: qHTS assay to identify small molecule antagonists of the thyrotropin-releasing hormone receptor (TRHR) signaling pathway (AID 1346877; active means well fitted inhibition curve with a large enough effect in the repeat runs, not every such curve was filed as active; further: series mostly up to about 51 µM)
Chain of Thyrotropin-releasing hormone receptor (Homo sapiens) (P34981 whole entry, looked up): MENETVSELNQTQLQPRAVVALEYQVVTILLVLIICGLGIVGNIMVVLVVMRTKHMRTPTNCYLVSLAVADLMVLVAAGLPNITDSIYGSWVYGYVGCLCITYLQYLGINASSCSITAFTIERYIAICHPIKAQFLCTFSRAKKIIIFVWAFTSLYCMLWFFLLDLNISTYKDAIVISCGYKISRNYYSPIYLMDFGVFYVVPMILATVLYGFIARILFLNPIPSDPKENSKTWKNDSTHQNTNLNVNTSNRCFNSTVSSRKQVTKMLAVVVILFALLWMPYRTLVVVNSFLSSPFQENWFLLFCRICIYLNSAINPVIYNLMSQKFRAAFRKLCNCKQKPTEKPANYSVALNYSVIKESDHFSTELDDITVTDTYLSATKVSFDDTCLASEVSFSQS
Summary of the method: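 Overnight-plated (18 h, 37 °C) HEK293 cells expressing TRHR were dye-loaded 2 h, treated with compound, then stimulated with TRH at 1 nM final. Fluorescence intensity was captured every second for 3 min.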

[5] = biological target: Thyrotropin-releasing hormone receptor (Homo sapiens) (UniProt P34981); experiment: qHTS assay to identify small molecule agonists of the thyrotropin-releasing hormone receptor (TRHR) signaling pathway (AID 1346891; calls by dose curve;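 further: HEK293 cells expressing TRHR with calcium dye readout; series mostly up to about 58 µM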)
Summary of the method: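 Kinetic fluorescence (3 min, 1 s intervals) reported intracellular calcium after compound transfer onto TRHR-Hek293 cells pre-loaded with dye for 2 h at 37 °C.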

[6] = Human pregnane X receptor (PXR) small molecule agonists, qHTS cell viability counter screen (AID 1346977); further: nearly all actives have a fitted effect of over 50% in size; further: potency means the concentration at half of the fitted maximal effect
Summary of the method: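 HepG2 cells stably carrying the PXR-Luc reporter are cultured with 5% charcoal-stripped FBS and treated with compounds for 24hr. CellTiter-Fluor is added at 23hr and fluorescence is read after 1hr.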

[7] = Caspase-3/7 induction in HepG2 cells by small molecules, qHTS assay (AID 1346978); further: nearly all actives have a fitted effect of over 15% in size; further: potency means the concentration at half of the fitted maximal effect
Summary of the method: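 Wild-type HepG2 cells (2,000/well) were settled 5 h at 37 C, 5% CO2, then exposed to compounds in DMSO for 17 h. Caspase-3/7 activity was read by luminescence 30 min after adding Caspase-Glo 3/7 reagent at room temperature.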

[8] = Caspase-3/7 induction in CHO-K1 cells by small molecules, qHTS cell viability counter screen (AID 1346979); further: nearly all actives have a fitted effect of over 35% in size; further: potency means the concentration at half of the fitted maximal effect
Summary of the method: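 Seeding: 1,500 CHO-K1 cells/well. Rest: 5hr, 37C. Treatment: compounds in DMSO, 16hr. Read: CellTiter-Fluor, 1hr, fluorescence.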

[9] = Caspase-3/7 induction in CHO-K1 cells by small molecules, qHTS assay (AID 1346980); further: nearly all actives have a fitted effect of over 15% in size; further: potency means the concentration at half of the fitted maximal effect
Summary of the method: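 Wild-type cells were seeded at 1,500 per well and settled 5 hr at 37 C, 5% CO2, then exposed to DMSO-dissolved compounds for 17 hr. Caspase-Glo 3/7 reagent was added, and luminescence was read after 30min at room temperature.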

[10] = Caspase-3/7 induction in HepG2 cells by small molecules, qHTS cell viability counter screen (AID 1346981); further: nearly all actives have a fitted effect of over 30% in size; further: potency means the concentration at half of the fitted maximal effect
Summary of the method: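 Treatment of HepG2 cells with DMSO-delivered compounds ran 16 hr at 37 C following a 5-hr pre-incubation of 2,000 cells/well. CellTiter-Fluor fluorescence, read after 1 hr, served as the viability measure in a qHTS format.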

[11] = biological target: Nuclear receptor subfamily 1 group I member 2 (Homo sapiens) (UniProt O75469); experiment: Human pregnane X receptor (PXR) small molecule agonists, qHTS assay (AID 1346982); further: nearly all actives have a fitted effect of over 35% in size; further: potency means the concentration at half of the fitted maximal effect
Chain of Nuclear receptor subfamily 1 group I member 2 (Homo sapiens) (O75469 whole entry, looked up): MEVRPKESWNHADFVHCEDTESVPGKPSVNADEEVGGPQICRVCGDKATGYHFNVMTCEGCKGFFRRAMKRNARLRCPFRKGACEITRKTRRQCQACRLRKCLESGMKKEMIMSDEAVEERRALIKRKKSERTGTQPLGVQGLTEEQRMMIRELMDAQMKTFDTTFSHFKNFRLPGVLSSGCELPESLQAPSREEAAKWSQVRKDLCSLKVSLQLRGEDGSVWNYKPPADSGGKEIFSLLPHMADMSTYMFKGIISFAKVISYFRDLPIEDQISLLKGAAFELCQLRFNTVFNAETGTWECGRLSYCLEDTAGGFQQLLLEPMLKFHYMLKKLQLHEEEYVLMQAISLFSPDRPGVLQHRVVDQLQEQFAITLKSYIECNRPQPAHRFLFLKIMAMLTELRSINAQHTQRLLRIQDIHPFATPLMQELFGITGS
Summary of the method: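 Stable HepG2 line reporting PXR-mediated CYP3A4 expression via luciferase. Treatment: 24 hr with compounds in DMSO at 37 C. Detection: ONE-Glo luminescence.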

[12] = biological target: Cytochrome P450 2D6 (Homo sapiens) (UniProt P10635); experiment: Cytochrome P450 Family 2 Subfamily D Member 6 (CYP2D6) small molecule antagonists: luciferase reporter qHTS assay (AID 1671196); further: nearly all actives have a fitted effect of over 50% in size; further: potency means the concentration at half of the fitted maximal effect
Chain of Cytochrome P450 2D6 (Homo sapiens) (P10635 whole entry, looked up): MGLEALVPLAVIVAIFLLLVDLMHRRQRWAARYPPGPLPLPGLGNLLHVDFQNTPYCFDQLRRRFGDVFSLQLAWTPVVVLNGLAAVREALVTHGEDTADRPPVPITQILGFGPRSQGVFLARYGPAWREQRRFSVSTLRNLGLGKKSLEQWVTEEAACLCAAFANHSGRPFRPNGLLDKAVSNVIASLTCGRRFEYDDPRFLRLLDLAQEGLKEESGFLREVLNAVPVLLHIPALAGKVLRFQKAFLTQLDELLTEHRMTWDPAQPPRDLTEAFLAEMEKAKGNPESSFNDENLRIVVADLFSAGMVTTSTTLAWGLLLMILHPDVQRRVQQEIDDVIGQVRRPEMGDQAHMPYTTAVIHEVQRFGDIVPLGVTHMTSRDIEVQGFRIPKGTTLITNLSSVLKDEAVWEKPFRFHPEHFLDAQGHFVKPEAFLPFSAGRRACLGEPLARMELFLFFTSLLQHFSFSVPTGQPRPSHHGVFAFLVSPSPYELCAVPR
Summary of the method: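 Chemicals tested for interference with CYP2D6 activity; proluciferin substrate, NADPH regeneration, 1 h at room temperature, luminescent detection.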

[13] = biological target: Cytochrome P450 2C9 (Homo sapiens) (UniProt P11712); experiment: Cytochrome P450 Family 2 Subfamily C Member 9 (CYP2C9) small molecule antagonists: luciferase reporter qHTS assay (AID 1671198); further: nearly all actives have a fitted effect of over 50% in size; further: potency means the concentration at half of the fitted maximal effect
Chain of Cytochrome P450 2C9 (Homo sapiens) (P11712 whole entry, looked up): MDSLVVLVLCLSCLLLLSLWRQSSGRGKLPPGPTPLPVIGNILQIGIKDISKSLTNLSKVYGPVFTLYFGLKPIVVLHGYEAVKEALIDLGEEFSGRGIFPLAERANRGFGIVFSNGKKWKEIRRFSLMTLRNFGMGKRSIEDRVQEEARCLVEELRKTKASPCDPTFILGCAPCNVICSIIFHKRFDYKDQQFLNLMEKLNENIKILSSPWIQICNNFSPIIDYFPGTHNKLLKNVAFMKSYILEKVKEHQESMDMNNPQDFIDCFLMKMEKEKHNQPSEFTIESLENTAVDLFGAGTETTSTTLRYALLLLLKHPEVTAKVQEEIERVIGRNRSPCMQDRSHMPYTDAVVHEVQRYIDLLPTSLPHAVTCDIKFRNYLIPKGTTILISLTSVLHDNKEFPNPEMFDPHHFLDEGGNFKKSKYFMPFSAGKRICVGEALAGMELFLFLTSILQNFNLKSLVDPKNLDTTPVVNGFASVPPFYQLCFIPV
Summary of the method: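 CYP2C9 activity was measured with a P450-Glo proluciferin substrate. Enzyme–substrate mix was held with compound for 10 min at room temperature, then NADPH regeneration solution was added for 1 h at 37C. Luciferin product was read as luminescence.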

[14] = biological target: Cytochrome P450 1A2 (Homo sapiens) (UniProt P05177); experiment: Cytochrome P450 Family 1 Subfamily A Member 2 (CYP1A2) small molecule antagonists: luciferase reporter qHTS assay (AID 1671199); further: nearly all actives have a fitted effect of over 50% in size; further: potency means the concentration at half of the fitted maximal effect
Chain of Cytochrome P450 1A2 (Homo sapiens) (P05177 whole entry, looked up): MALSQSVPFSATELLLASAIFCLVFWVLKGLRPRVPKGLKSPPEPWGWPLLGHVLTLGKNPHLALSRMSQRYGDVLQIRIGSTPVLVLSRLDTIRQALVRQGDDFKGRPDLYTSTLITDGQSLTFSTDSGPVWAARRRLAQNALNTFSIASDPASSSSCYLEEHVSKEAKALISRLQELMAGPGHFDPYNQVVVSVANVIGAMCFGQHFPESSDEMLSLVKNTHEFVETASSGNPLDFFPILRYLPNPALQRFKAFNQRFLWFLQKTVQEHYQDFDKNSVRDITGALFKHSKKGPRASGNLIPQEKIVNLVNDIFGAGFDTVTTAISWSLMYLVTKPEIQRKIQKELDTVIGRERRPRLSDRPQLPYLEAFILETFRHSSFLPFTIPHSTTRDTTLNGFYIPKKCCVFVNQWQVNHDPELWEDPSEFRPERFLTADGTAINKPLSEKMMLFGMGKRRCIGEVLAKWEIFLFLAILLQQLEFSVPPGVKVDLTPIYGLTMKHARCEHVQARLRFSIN
Summary of the method: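 Read-out is luminescence from luciferin detection reagent (20 min) proportional to CYP1A2 activity; compounds in DMSO preincubated 10 min with enzyme and proluciferin substrate, then NADPH regeneration solution, 1 h, room temperature.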

[15] = biological target: Cytochrome P450 2C19 (Homo sapiens) (UniProt P33261); experiment: Cytochrome P450 Family 2 Subfamily C Member 19 (CYP2C19) small molecule antagonists: luciferase reporter qHTS assay (AID 1671197); further: nearly all actives have a fitted effect of over 65% in size; further: potency means the concentration at half of the fitted maximal effect
Chain of Cytochrome P450 2C19 (Homo sapiens) (P33261 whole entry, looked up): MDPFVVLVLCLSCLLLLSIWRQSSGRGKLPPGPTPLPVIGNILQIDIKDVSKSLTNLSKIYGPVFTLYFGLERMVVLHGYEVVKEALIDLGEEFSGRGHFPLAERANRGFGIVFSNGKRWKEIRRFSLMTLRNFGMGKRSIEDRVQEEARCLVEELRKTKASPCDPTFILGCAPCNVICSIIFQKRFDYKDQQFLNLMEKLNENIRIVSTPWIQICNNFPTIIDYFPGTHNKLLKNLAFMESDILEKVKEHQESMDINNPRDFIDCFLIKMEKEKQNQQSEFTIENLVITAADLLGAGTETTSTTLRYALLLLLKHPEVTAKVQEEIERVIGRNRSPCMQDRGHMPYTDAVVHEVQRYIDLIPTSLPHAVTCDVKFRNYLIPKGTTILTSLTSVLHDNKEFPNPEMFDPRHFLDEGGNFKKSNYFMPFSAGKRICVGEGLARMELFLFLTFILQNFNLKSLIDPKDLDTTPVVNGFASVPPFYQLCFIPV
Summary of the method: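 P450-Glo CYP2C19 screening system; proluciferin substrate; DMSO compound stocks; 10 min RT preincubation; NADPH regeneration, 1 h at 37C; luciferin detection reagent, 20 min RT; luminescence as RLU.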

[16] = qHTS assay to identify small molecule agonists of the TGF-beta/Smad signaling pathway - cell viability counter screen (AID 1346829); further: top concentration of the series differs between compounds; nearly all actives have a fitted effect of over 45% in size
Summary of the method: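 Compound-treated SBE-bla HEK 293T cells (5 hr, 37 C) were assessed for viability with CellTiter-Glo in parallel with the reporter read.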

[17] = biological target: Nuclear receptor subfamily 1 group I member 2 (Homo sapiens) (UniProt O75469); experiment: Human pregnane X receptor (PXR) activation by small molecules, qHTS assay (AID 1346985); further: nearly all actives have a fitted effect of over 40% in size; further: potency means the concentration at half of the fitted maximal effect
Summary of the method: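 DPX-2 cells (HepG2 co-transfected with a PXR response element and a CYP3A4-promoter luciferase construct) were seeded at 2,000 per well, rested 5 hr at 37C, then exposed to DMSO-dissolved compounds for 24 hr. Activation was read as luciferase luminescence.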

[18] = biological target: Nuclear receptor subfamily 1 group I member 2 (Homo sapiens) (UniProt O75469); experiment: CYP3A4 induction through human pregnane X receptor (PXR) by small molecules, qHTS assay (AID 1346984); further: nearly all actives have a fitted effect of over 40% in size; further: potency means the concentration at half of the fitted maximal effect
Summary of the method: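 After 24 h at 37C with compound, DPX-2 cells (HepG2, co-transfected PXR response element and CYP3A4 promoter-luciferase) got 3uM final P450-Glo Luciferin-IPA for 3 h; One-Glo luminescence followed.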

Measured: Potency

c1ccc2c(c1)CCC2
not listed: [15] | [16] | [17] | [18]
inactive: all other assays above

CCCCCCCCCCCCCOP(=O)(O)O
active: [15] 79.6 µM
not listed: [10] | [13] | [14] | [16] | [17] | [18]
inactive: all other assays above

COc1ccccc1OCCNCC(O)COc1cccc2[nH]c3ccccc3c12 (stereo unspecified)
active: [1] 15 µM | [6] 23.7 µM | [8] 29.8 µM | [11] 8.41 µM | [17] 22.4 µM | [12] 1.55 µM | [15] 5.49 µM | [14] 8.12 µM
inactive: [2] | [16] | [3] | [4] | [5] | [9]

Oc1c(Br)cc(Br)c2cccnc12
active: [8] 23.7 µM | [11] 29.8 µM | [18] 1 µM
not listed: [4] | [5] | [6] | [13] | [14] | [17]
inactive: all other assays above

C=CCCCCCCC=C
inactive: [2] | [16] | [3] | [4] | [5] | [6] | [7] | [8] | [9] | [10]

CCOC(=O)C1=C(C)NC(C)=C(C(=O)OCC)C1c1ccccc1/C=C/C(=O)OC(C)(C)C
inactive: [2] | [16] | [4] | [5] | [18]
active: [3] 23.9 µM | [8] 33.5 µM | [11] 1.33 µM | [15] 4.9 µM

Cc1c(C(=O)O)cccc1[N+](=O)[O-]
not listed: [1] | [15] | [17] | [18]
inactive: all other assays above

O=C1NCN(c2ccccc2)C12CCN(CCCC(c1ccc(F)cc1)c1ccc(F)cc1)CC2
active: [6] 29.8 µM | [8] 33.5 µM | [10] 26.6 µM
inactive: [1] | [4] | [11] | [14]

O=C(c1ccccc1)c1cc(Cl)ccc1O
active: [12] 37.9 µM | [14] 12 µM
not listed: [1] | [11] | [13] | [15] | [17] | [18]
inactive: all other assays above

CCN(CC)c1cccc(C)c1
not listed: [1] | [5] | [6] | [12] | [17] | [18]
inactive: all other assays above

CC1=C(/C=C/C(C)=C/C=C/C(C)=C/C(=O)Nc2ccc(O)cc2)C(C)(C)CCC1
active: [7] 70.3 µM and 29.8 µM | [8] 44.4 µM and 21.1 µM | [10] 55.9 µM and 26.6 µM | [12] 13.8 µM | [13] 9.17 µM and 8.71 µM
72.8 µM (active) and inactive: [14]
19.8 µM (active) and inactive: [11]
not listed: [1] | [6] | [9] | [15]
inactive: all other assays above

N#CSCSc1nc2ccccc2s1
inactive: [1] | [3] | [5]
active: [6] 19.3 µM | [8] 17.2 µM | [9] 6.86 µM | [11] 7.7 µM | [12] 10 µM | [13] 31.7 µM | [14] 5.64 µM

CCCCCCCCCCCCCCNCCO
active: [12] 3.09 µM | [14] 28.8 µM
not listed: [1] | [4] | [5] | [8] | [13]
inactive: all other assays above

COC(=O)NCCC[Si](OC)(OC)OC
not listed: [1] | [5] | [6] | [17] | [18]
inactive: all other assays above

CC(=O)Oc1ccc(C2(c3ccc(OC(C)=O)cc3)C(=O)Nc3ccccc32)cc1
active: [15] 11 µM | [13] 5.49 µM
not listed: [1] | [4] | [5]
inactive: all other assays above
